Several values for one entry are separate records, joined by “and”; a condition that tells them apart may be missing. Identical values can stand only once. Records with an inconclusive call do not appear. Values without a mark were called inactive. The call rests on the fitted dose curve; in most records, active means well fitted cell-killing curve with a large enough effect; inconclusive means small, poorly fitted or top-dose-only effect, or effect the other way; inactive means flat fitted curve, though single readings scatter.
Experiment: qHTS assay for cell viability of HEK293 cells (AID 743288); further: nearly all actives have a fitted effect of over 50% in size
Conditions: ATP luminescence (CellTiter-Glo), 18 h, hits give low values
From the text: National Center for Advancing Translational Sciences [NCATS]
NIH Chemical Genomics Center [NCGC]
U.S. Environmental Protection Agency [EPA]
National Institutes of Environmental Health Sciences [NIEHS]
National Toxicology Program [NTP]
U.S. Food and Drug Administration [FDA]
The CellTiter-Glo Luminescent Cell Viability Assay (Promega, Madison, WI) is a homogeneous method to determine the number of viable cells in culture based on quantitation of the ATP present, which signals the presence of metabolically active cells. This cell viability assay was used to screen environmental chemicals in the Hek293 cell line.
Tox21 Assay Protocol Summary:
Cell viability after compound treatment was measured using a luciferase-coupled ATP quantitation assay (CellTiter-Glo viability assay, Promega, Madison, WI) in parental HEK293 cells. Total intracellular ATP content corresponds to the number of metabolically competent cells after compound treatment. The cells were dispensed at 2,000 cells/5 uL/well in 1,536-well white/solid bottom assay plates using a Flying Reagent Dispenser (Aurora Discovery, San Diego, CA). The cells were incubated a minimum of 5 h at 37 C, followed by the addition of 23 nL of compounds dissolved in DMSO, positive controls or DMSO only using a pintool work station (Kalypsys, San Diego, CA). The assay plates were incubated for 18 h at 37 C, followed by the addition of 5 uL/well of CellTiter-Glo reagent. After 30 min incubation at room temperature, the luminescence intensity of the plates was measured using a ViewLux plate reader (PerkinElmer, Shelton, CT).
On the % scale 0 is the no-effect control and ±100 the full control effect.

Row | SMILES | max response
1 | NC(=S)NNC(N)=S | -2.43% and -16.6%
2 | CCC(C)=O | 4.69%
3 | Cc1c(N)cccc1N | 6.3%
4 | CC(=C/C=C/C(C)=C/C=C/C=C(C)/C=C/C=C(C)/C=C/C(=O)O)/C=C/C(=O)O | -2.36%
5 | CC(=O)c1nccs1 | -7.91%
6 | COC(=O)CCC(=O)OC | 2.75%
7 | CCN(Cc1ccccc1)c1ccccc1 | -4.87%
8 | C1COC1 | 7.71%
9 | OC/C(Br)=C(\Br)CO | 0.0424%
10 | Cc1ccccc1C#N | -0.799%
11 | CC/C(C)=N/O | 6.15%
12 | Nc1cc(S(=O)(=O)O)ccc1O | -1.98%
13 | O=C(O)c1ccccc1[N+](=O)[O-] | 3.94%
14 | CCC(C)(C)C(=O)O | -3.48%
15 | O=[N+]([O-])c1ccc(CCO)cc1 | -6.69%
16 | CCCCCCCCCCCCOCC1CO1 (stereo not given) | -5.24%
17 | O=C(O)c1cccc(Cl)c1Cl | 6.72%
18 | OC(CCl)CCl | 5.53%
19 | Cc1cc(C)cc([N+](=O)[O-])c1 | 1.12%
20 | CC(=O)OCCC(C)C | 3.44%

Row | SMILES | max response
21 | O=C(O)CNC(=O)c1ccc(CO)o1 | -5.2%
22 | Nc1nc2ccccc2[nH]1 | -5.2%
23 | CCCCC(CC)COC(=O)CCCCC(=O)OCC(CC)CCCC (stereo not given) | -4.22% and -9.58%
24 | CC(C=O)Cc1ccc(C(C)(C)C)cc1 (stereo not given) | 9% and 0.62%
25 | Cc1ccc2ccccc2c1[N+](=O)[O-] | 1.17%
26 | Nc1cccc(S(=O)(=O)O)c1 | 0.367%
27 | CC(=O)Nc1ccc(C)cc1 | -2.69%
28 | CC(C)c1ccccc1 | -0.678%
29 | O=C(O)CNC(=O)c1ccc([N+](=O)[O-])cc1 | -4.53%
30 | Cc1cscn1 | -3.62%
31 | c1ccc2c(c1)Oc1ccccc1S2 | 0.655%
32 | Cc1ccc(C)o1 | -6.28%
33 | C=Cc1ccccc1C=C | 3.31%
34 | COc1ccccc1[N+](=O)[O-] | -1.85% and -1.91%
35 | C1CCCC1 | 0.668%
36 | O=Cc1c(Cl)cccc1Cl | -9.95%
37 | CC(C)(O)CCC(C)(C)O | 2.13%
38 | Cc1cc([N+](=O)[O-])ccc1N | -5.02%
39 | CCOc1ccc(NC(C)=O)cc1N | -2.43%
40 | Cc1ccc(C(C)(C)C)cc1 | 1.5%
